DT40 TDP1 CPT = DT40-hTDP1 cell growth loss with CPT; chicken DT40 Tdp1-/-;hTDP1 cells + 20 nM CPT, ATP luminescence, 48 h; Potency, µM (doses to about 46.2 µM), for the others: top-dose activity change, negative = growth inhibition, actives largely listed as inhibitors; 420,000 tested, 12% active; AID 686979; further: potency means the concentration at half of the fitted maximal effect; nearly all actives have a fitted effect of over 55% in size
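Chicken DT40 Tdp1-/- cells complemented with human TDP1, 400 cells/well, exposed to compounds plus 20 nM camptothecin for at least 48 h at 37 C; viability read as ATP content by CellTiter-Glo luminescence.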
HT1080NT lethal = kills 2HG-producing HT-1080-NT fibrosarcoma cells; Potency, µM (series often up to 46.1 µM), inactives show at the top dose activity, negative = less viability, most hits filed as cytotoxic; HT-1080-NT fibrosarcoma viability, CellTiter-Glo ATP luminescence, 48 h; AID 686970; 360,000 tested, 1.6% active;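 further: NT is the 2HG producing partner of a matched IDH1 knockdown line; potency means the concentration at half of the fitted maximal effect; 0% = DMSO-treated cells and -100% = media-only wells without cells; nearly all actives have a fitted effect of over 55% in size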
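Fibrosarcoma NT cells, 750 per well in 5% FBS RPMI, were exposed to compound for 48 hours. Viability: CellTiter-Glo luminescence.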
TDP1 cell noCPT = qHTS for Inhibitors of human tyrosyl-DNA phosphodiesterase 1 (TDP1): qHTS in cells in absence of CPT; Potency, µM (titrated, usually from 46.2 µM), without a hit: top-dose activity change, negative = growth inhibition, hits mostly inhibitors; DT40 Tdp1-/- hTDP1 cells, no CPT, ATP luminescence, 48 h; 420,000 tested, 15% active; further: potency means the concentration at half of the fitted maximal effect; nearly all actives have a fitted effect of over 55% in size
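Readout: luminescence from CellTiter-Glo after 30 min in the dark at RT. Cells: DT40 Tdp1-/- with stable hTDP1, 400/well. Exposure: compounds alone, ≥48 hr, 37 °C.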
ELG1 DNA repair = ELG1-dependent DNA repair inhibition; AID 504467; HEK293T ELG1-luciferase reporter, luminescence, 16 h; DNA damage induced by 5-fluorouridine; 330,000 tested, 2.3% active; Potency, µM (doses to about 46.1 µM), inactives show at the top dose activity change, negative = inhibition, most hits filed as inhibitors; further: potency means the concentration at half of the fitted maximal effect; nearly all actives have a fitted effect of over 55% in size
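In this reporter screen, reduction of luminescence relative to DMSO vehicle indicated activity. Compounds and 5-fluorouridine were added together to 2,000 cells per well, incubated for 16 hr at 37 °C, then developed with ONE-Glo.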
HT1080 IDH1KD tx = kills HT-1080 cells with IDH1 knockdown; HT-1080 IDH1 knockdown viability, ATP luminescence, 48 h; Potency, µM (top dose mostly 46.1 µM), without a hit: top-dose activity, negative = toxicity, most hits filed as cytotoxic; 360,000 tested, 2% active; AID 686971;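 further: potency means the concentration at half of the fitted maximal effect; 0% = DMSO wells and -100% = cell-free medium wells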
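Knockdown cells (IDH1KD HT-1080) received compounds 2 h after plating at 750 cells/well and were kept 48 h at 37 °C in 5% FBS RPMI. A CellTiter-Glo luminescence read gave % activity for curve fitting.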
IL1B secr inh = blocks inflammasome-driven IL-1 beta release; 360,000 tested, 4.7% active; THP-1 LPS/ATP IL-1B secretion, AlphaLISA, 16 h; stronger effect = lower value; activity change, % at 57.5 µM; in the data active means activity change below about -50%; inconclusive means mostly about -30% to -49%
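Secreted IL-1B measured by AlphaLISA bead assay after 16 h compound exposure of THP-1 cells; compounds (final up to 57.5 uM) added 1 h before LPS (250 ng/mL) and ATP (1.25 mM) stimulation; lower signal means less secretion.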
* = called active by the depositor; ? = inconclusive; . = no result shown; ! = not confirmed by another sample; [ ] = another dose, or the depositor's remark. Hits are enriched below; roughly 19% of the tested compounds scored in any of these assays. Unless noted, the call rests on the fitted dose curve; in most records, active means well fitted curve in the direction sought with a large enough effect; inconclusive means small, poorly fitted or top-dose-only effect, or another doubt; inactive means no such curve, though single readings can be large; an effect the other way counts as inactive or inconclusive. Unless noted, on the % scale 0 is the no-effect control and ±100 the full control effect.

SMILES	DT40 TDP1 CPT	HT1080NT lethal	TDP1 cell noCPT	ELG1 DNA repair	HT1080 IDH1KD tx	IL1B secr inh
COCCCNC(=O)c1ccc(-n2nc(C(F)(F)F)cc2-c2cccs2)cc1	-29.8%	0.1%	-28.8%	?	-4.8%	?
COc1cc(/C=N/N2CCN(C3c4ccccc4-c4ccccc43)CC2)cc(OC)c1O	?	3.5%	?	1.7%	-2.5%	1.4
CCOc1ccc(CCNC(=O)CN2C(=O)NC3(CCCC3)C2=O)cc1OCC	2.7%	0.0%	14.9%	0.3%	11.1%	2.1
O=C(NCCCc1ccc(F)cc1)C1CCC(=O)N(CCCN2CCCC2=O)C1 (stereo not drawn)	5.9%	-0.8%	-16.2%	8.6%	0.0%	-9.8
CO[C@@H]1CN(C)C(=O)c2cc(NC(=O)NC3CCCCC3)ccc2OC[C@@H](C)N(CC2CCOCC2)C[C@@H]1C	?	14.5%	?	.	22.2%	-0.4
CCOC(=O)c1c2c3c(cccc3[nH]c1=O)C(=O)c1ccccc1-2	-8.7%	9.2%	-2.5%	1.5%	11.6%	-5.5
O=C(Nc1ccc([N+](=O)[O-])cc1)Nc1nc(-c2ccc(Cl)s2)cs1	4.61µM*	6.51µM*	3.66µM*	10.3µM*	7.31µM*	-98.5*
COc1ccccc1N1CCN(C(=O)C2CCN(S(=O)(=O)c3ccccc3F)CC2)CC1	?	3.4%	23.1µM*	-9.1%	4.4%	3.5
c1nc(N2CCNCC2)c2sc3nc(N4CCOCC4)c4c(c3c2n1)CCC4	.	.	.	0.0%	.	.
CC1(C)[C@@H]2CC[C@@]1(C)C(=O)C2	8.41µM*!	.	3.35µM*!	.	.	.
CCCC(c1nnnn1Cc1ccc(OC)cc1)N1CCN(c2ccccc2OC)CC1 (stereo not drawn)	?	-12.7%	20.6µM*	?	-17.1%	8.3
COc1ccccc1NC(=O)C1CCN(C(=O)c2sc3nc[nH]c(=O)c3c2C)CC1	-9.2%	.	-11.6%	.	.	.
COc1cc(-c2cc(=O)c3c(C)cc(O)cc3o2)cc(OC)c1OC	?	12.0%	8.2µM*	.	13.8%	14.2
CCOC(=O)c1sc(NC(=O)c2ccc(Cl)s2)cc1C	-16.4%	13.2%	0.6%	?	11.6%	?
COc1cccc(CNc2nc3cc(-c4ccc(OC)c(OC)c4)sc3c(=O)n2C)c1	-7.5%	-5.9%	-16.4%	.	10.2%	14.4
CCCS(=O)(=O)NC(=O)C1(C)CCN(C(=O)c2cccc(OC(F)(F)F)c2)C1 (stereo not drawn)	18.8%	8.3%	1.7%	.	24.6%	2.4
CCO[C@@H]1OC(C(=O)NCc2nc3ccccc3[nH]2)=C[C@H](c2csc3ccccc23)[C@H]1CCCO	23.1µM*	?	23.1µM*	?	?	-56.4*
O=C(c1ccc2ccccc2c1)C1CCCN(S(=O)(=O)c2cccnc2)C1 (stereo not drawn)	23.1µM*	-9.8%	20.6µM*	?	-11.0%	?
Cn1nc(CC#N)c2c(=N)n(N)cnc21	11.4%	7.6%	3.2%	.	15.7%	-7.4
CCOC(=O)C1CCCN(C(=O)c2cc(S(=O)(=O)N3CCCCC3)c[nH]2)C1 (stereo not drawn)	-0.7%	0.6%	-9.1%	13.1%	-7.6%	-4.0
Cc1ccc(-c2nn(C)c(=O)c3ccccc23)cc1CNC(=O)c1ccccc1	-18.0%	-4.5%	?	16.4µM*	-2.4%	.
CCCC(C)Sc1nc2c([nH]1)c(=S)n(C)c(=O)n2C (stereo not drawn)	4.61µM*	-5.8%	4.61µM*	.	-10.0%	-101.7*
CCCOc1ccc(N2C(=O)CC(NCCCN3CCC(C(N)=O)CC3)C2=O)cc1 (stereo not drawn)	25.9µM*	0.9%	?	.	9.1%	-4.0
CCOC(=O)c1[nH]c(C)c(CCC(=O)Nc2ccc(N(CC)CC)cc2C)c1C	23.1µM*	.	20.6µM*	.	.	.
O=C(Cn1cc(C(F)(F)F)ccc1=O)N/N=C/c1ccccc1O	16.4µM*	?	7.31µM*	18.3µM*	14.6µM*	115.6
SMILES	DT40 TDP1 CPT	HT1080NT lethal	TDP1 cell noCPT	ELG1 DNA repair	HT1080 IDH1KD tx	IL1B secr inh
Cc1ccc(-n2c(C)cc(C(=O)COc3c(CO)cc(F)cc3CO)c2C)cc1C	9.2µM*	0.2%	3.66µM*	?	-3.8%	?
Cc1cc(C)cc(N(C(=O)c2snc(C(N)=O)c2N)C(C(=O)NCC2CCCO2)c2ccc(C)o2)c1 (stereo not drawn)	?	-7.8%	20.6µM*	-16.3%	-7.0%	-51.0*
O=S(=O)(c1ccc(Cl)c(Cl)c1)c1snnc1-c1ccccc1	2.59µM*	16.4µM*	3.26µM*	-4.4%	8.2µM*	-116.3*
COc1ccc(CNC(=O)CN2C(=O)CSc3ccc(S(=O)(=O)N4CCCC4)cc32)cc1	-21.2%	.	?	.	.	.
CCN(CC)S(=O)(=O)c1ccc(NC(=O)CC(NC(C)=O)c2ccccc2)cc1 (stereo not drawn)	-26.1%	-1.8%	-6.0%	5.3%	1.0%	-17.1
CCOc1nc(Nc2cc(Cl)ccc2OC)nc(OCC)n1	20.6µM*	1.6%	?	23.7%	12.9%	8.5
COc1ccccc1N(CC(=O)Nc1ccccc1F)S(C)(=O)=O	-11.5%	.	-9.4%	.	.	.
CCOC(=O)c1[nH]c(C=O)c(C(=O)OCC)c1C	0.651µM*	1.64µM*	0.651µM*	-10.5%	3.66µM*	0.0
CC(=O)N1CCc2cc(CNS(=O)(=O)c3ccc(F)cc3)ccc21	1.1%	.	-22.9%	.	.	.
COc1cc(CN2CCN(S(=O)(=O)c3ccccc3)CC2)cc(OC)c1O	-14.4%	.	-7.3%	.	.	.
Cc1ccc(NC(=O)CCc2nnc3n(CC(C)C)c(=O)c4ccccc4n23)cc1C	25.9µM*	.	23.1µM*	.	.	.
COc1ccc(-c2csc(N3CCN(S(=O)(=O)c4ccc5c(c4)NC(=O)CO5)CC3)n2)cc1	?	-1.3%	?	?	-23.1%	-13.9
Cc1ccc(N2CC(C(=O)N3CCOCC3)CC2=O)cc1Cl (stereo not drawn)	-3.3%	-2.0%	12.3%	22.5%	16.9%	2.8
COc1ccc(CN2C(=O)c3ccccc3C2=O)cc1C(=O)N(C)CC(=O)Nc1ccc(F)cc1	-3.9%	-1.9%	-10.3%	-10.5%	3.8%	2.3
COc1ccc(S(=O)(=O)NCc2ccc3c(c2)CCN3C(=O)c2ccc(C)cc2)cc1Cl	20.6µM*	.	16.4µM*	.	.	.
Cc1cc(/C=N/NC(=O)C(O)(c2ccccc2)c2ccccc2)c(C)n1-c1ccccc1	?	-13.4%	?	9.3%	-5.3%	-8.8
CC(C)CN1CCC(=O)N(CCSc2ccc(Br)cc2)CC1	20.6µM*	-2.0%	?	7.5%	0.2%	6.3

Screens from PubChem BioAssay.
